From PubChem BioAssay AID538 (PCMD, 2006)
Hit rate of the full screen: of about 62,000 compounds, about 100 (0.16%) were called active.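 How the source made its calls: active means inhibition above 20% in each of the two 10-compound mixture wells holding the compound; inactive means the rest.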 Shown is part of a subset that was picked to be rich in actives.

Each molecule was assayed against Complement C1s subcomponent (Homo sapiens) (UniProt P09871) (assay: complement C1s protease inhibitors, primary screen, biochemical, 10-compound mixtures (AID 538;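 further: 0% = enzyme wells lacking compound mixture and 100% = no-enzyme blank wells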)). Conditions: purified C1s, fluorogenic AMC substrate, pooled mixtures; screened at 5 µM (by protocol).
Complement C1s subcomponent (Homo sapiens), sequence (P09871 16-437 limits assumed): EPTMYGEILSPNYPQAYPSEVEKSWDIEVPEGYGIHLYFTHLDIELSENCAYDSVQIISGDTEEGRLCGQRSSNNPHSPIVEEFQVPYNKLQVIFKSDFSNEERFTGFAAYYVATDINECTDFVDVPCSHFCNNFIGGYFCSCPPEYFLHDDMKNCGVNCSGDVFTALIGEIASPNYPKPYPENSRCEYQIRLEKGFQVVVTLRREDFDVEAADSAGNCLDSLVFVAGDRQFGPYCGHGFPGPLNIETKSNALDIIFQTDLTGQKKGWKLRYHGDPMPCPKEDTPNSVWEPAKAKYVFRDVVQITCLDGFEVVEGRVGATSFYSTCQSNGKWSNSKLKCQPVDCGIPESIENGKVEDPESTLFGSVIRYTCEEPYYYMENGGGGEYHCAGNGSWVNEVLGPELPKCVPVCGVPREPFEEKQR
Complement C1s subcomponent (Homo sapiens), sequence (P09871 438-688 limits assumed): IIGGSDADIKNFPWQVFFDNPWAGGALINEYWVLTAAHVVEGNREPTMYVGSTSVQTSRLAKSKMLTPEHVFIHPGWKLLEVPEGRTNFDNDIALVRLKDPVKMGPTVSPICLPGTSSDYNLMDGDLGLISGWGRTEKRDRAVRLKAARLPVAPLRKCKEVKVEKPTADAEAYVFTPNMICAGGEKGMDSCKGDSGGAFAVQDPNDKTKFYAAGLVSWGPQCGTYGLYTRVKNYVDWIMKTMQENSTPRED

Mean inhibition % of two 10-compound mixtures (stronger effect = higher value), inactive:
COc1ccc(-c2nnc(SCC(=O)NC3CCCCC3)o2)cc1OC -3.36%, CCCCc1nc2ccccc2c(=O)n1NC(=O)c1c(O)c2cccc3c2n(c1=O)CC3 4.25%, CCOC(=O)COc1ccc(Cl)cc1C1NC(=O)NC(C)=C1C(C)=O (configuration not stated) -13%, CC(CN1CCCCC1)OC(=O)c1ccccc1Cl (configuration not stated) 2.23%, Cc1nnc(C)n1/N=C/c1ccc(C(C)C)cc1 5.96%, COC(=O)COc1ccc2oc(=O)cc(C)c2c1 10.3%, O=C(CSc1nc2cc3c(cc2c(=O)n1CCC1=CCCCC1)OCO3)NCc1ccco1 2.65%, CCn1c(-c2cc(OC)ccc2OC)csc1=Nc1c(C)n(C)n(-c2ccccc2)c1=O 11.4%, CCOc1ccc2nc(SC(CC)C(=O)Nc3cc(C)on3)sc2c1 (configuration not stated) 2.46%, Cc1c(C(=O)NCC2CCCO2)sc2nc(-c3ccccc3)cn12 (configuration not stated) 0.595%, CCOc1ccc(S(=O)(=O)N(CC(=O)O)c2ccccc2)cc1 -11.4%, O=C(c1cccc(S(=O)(=O)N2CCOCC2)c1)N1CCOCC1 13.9%, C=CCn1c(SCn2nnc3ccccc3c2=O)nnc1-c1ccc(Cl)cc1 9.21%, CC(=O)Nc1ccc(NC(=O)CN2CCCC(C)C2)c(Cl)c1 (configuration not stated) 8.18%, COc1cc2c(cc1OC)C(c1ccncc1)CC(=O)N2 (configuration not stated) -11.7%, CCN(CC)C(=O)CSc1nnc(-c2cnccn2)n1-c1ccc(C)cc1 14.1%, CCCn1c(=O)c2ccccc2n2c(SCC(=O)/C(C#N)=C(\C)N)nnc12 -0.9%, Clc1ccc(Cn2ncc3c(NCc4cccnc4)ncnc32)cc1 3.33%, Cc1cc(N2C(=O)C(=O)/C(=C(/O)c3ccc(Cl)cc3)C2c2cccc(Br)c2)no1 (configuration not stated) 11.8%, CC(=O)N1CCN(c2cccc(C)c2C)CC1 6.81%, CC(C)CCNC(=O)C(C)N(C(=O)Cn1nnc(-c2ccc(F)cc2)n1)C1CCCC1 (configuration not stated) -3.08%, COC(=O)c1nc(NC(=O)c2ccc(Cl)cc2)n[nH]1 12.2%, O=C1NC2(CCCCC2)N=C1c1ccccc1 2.35%, O=S(=O)(CCc1nc2ccccc2o1)c1ccc(Cl)cc1 1.62%, CC1CCN(C(=O)Cn2cc(C(=O)c3ccco3)c3ccccc32)CC1 -1.29%, Cc1nn(-c2ccccc2)c2[nH]c(C(F)(F)F)cc(=O)c12 1.25%, Cc1c(C(=O)Nc2ccccc2Cl)oc2ccc(S(=O)(=O)N3CCC4(CC3)OCCO4)cc12 -4.62%, COc1cccc(OCC(=O)Nc2ccccc2C(N)=O)c1 16.6%, CCCCN(C)C(=O)c1ccc2c(c1)N(CC)C(=O)c1ccccc1S2(=O)=O 5.62%, CC1(C)CC(=O)C(C=NCCC2=CCCCC2)=C(O)C1 -0.72%, COc1ccccc1NC1=NC2(CCCC2)N=C(N)N1 -18.3%, O=C(CCS(=O)(=O)c1cccc2nonc12)NCCc1ccccc1Cl -46.5%, Cc1ccc(-c2nc(COC(=O)c3c(C)noc3C)cs2)cc1 3.81%, COc1nc(OC)nc(N(C)CCO)n1 -12.5%, CCN(c1ccccc1)S(=O)(=O)c1cccc(C(=O)O)c1 -13.8%, COc1ccc(N2C(=O)CN=C2Nc2cccc(C)c2C)cc1OC 13.9%, CC(=O)c1c(C)[nH]c(C(=O)NCCCN2CCCC2)c1C 13.1%, Cc1ccc(S(=O)(=O)n2nc(OC(=O)C(C)(C)C)cc2N)cc1 -80.6%, O=C(CS(=O)(=O)c1cn(Cc2cccc(F)c2)c2ccccc12)N1CCCCC1 -0.735%, Cc1nnc(NC(=O)CCC(=O)N2CCC(C)CC2)s1 4.7%, Cc1ccc2c(c1)c1ncn(CCC3=CCCCC3)c(=O)c1n2C 2.97%, CC(C)(C)C(=O)CCN1C(=O)C2(OCCO2)c2ccccc21 10.6%, COc1ccc(-n2c(SCC(=O)Nc3ccc4c(c3)OCO4)nnc2C(C)N2CCCCC2)cc1 (configuration not stated) -12.3%, CCOC(=O)CN(C(=O)CN1CCOCC1)c1ccc(Br)cc1 1.94%, Cn1c(=O)c2c(nc(SCC(=O)Nc3ccccc3N3CCCCC3)n2C)n(C)c1=O -17.6%, Cc1ccccc1C(=O)NCCN=C1NS(=O)(=O)c2ccccc21 -24.8%, O=C(O)CCSc1nnc(-c2ccccc2)n1-c1ccccc1 -30.3%
